# The list is not random: actives were taken first. Their share in the collection is about 1.2%.
# RGS8-Gao – regulators of human RGS8-Galphao interaction | response (percent of control binding), % at 10 µM | P09471 | multiplexed bead flow cytometry, RGS8-Galphao binding; actives lie on both sides | 0.34% of 220,000 active; in the data active = response below about 60% or above about 140%; inactive = in between;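 note: Galphao activated as the GDP aluminium fluoride complex binding bead-coupled RGS8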
# Target sequence (P09471 whole entry, looked up): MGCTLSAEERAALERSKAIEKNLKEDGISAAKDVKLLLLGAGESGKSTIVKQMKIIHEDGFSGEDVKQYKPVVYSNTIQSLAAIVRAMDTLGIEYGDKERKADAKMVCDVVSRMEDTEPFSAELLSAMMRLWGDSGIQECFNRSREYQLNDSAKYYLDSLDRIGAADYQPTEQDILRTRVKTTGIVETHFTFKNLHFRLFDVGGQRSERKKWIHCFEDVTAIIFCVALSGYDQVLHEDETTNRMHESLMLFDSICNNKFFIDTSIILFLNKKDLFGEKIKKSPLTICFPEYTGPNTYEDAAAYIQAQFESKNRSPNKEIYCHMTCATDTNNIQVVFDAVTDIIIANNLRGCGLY
# Avidin fluor – avidin bead compound fluorescence profile; 0.38% of 220,000 active; fluorescence (KMESF) at 10 µM; AID 1775; Avidin beads, compound fluorescence 488/530 nm, flow cytometry; hits give high values; in the data active = fluorescence above about 47
# RGS16-Gao – regulators of human RGS16-Galphao interaction; O15492+P09471; binding response (% of control), % at 10 µM; 0.38% of 220,000 active; bead-based flow cytometry RGS16-Galphao binding, fluorescence; actives lie on both sides; AID 1441; call rule not given here;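 note: Galphao activated by GDP with aluminum fluoride before binding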
# Target sequence (O15492 whole entry, looked up): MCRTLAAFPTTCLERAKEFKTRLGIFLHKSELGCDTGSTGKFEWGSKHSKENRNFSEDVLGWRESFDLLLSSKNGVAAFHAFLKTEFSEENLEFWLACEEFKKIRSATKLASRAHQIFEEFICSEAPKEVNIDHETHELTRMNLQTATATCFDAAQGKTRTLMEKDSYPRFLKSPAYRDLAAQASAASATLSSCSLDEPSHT
# Target sequence (P09471 whole entry, looked up): as the sequence (P09471 whole entry, looked up) above
# RGS4-Gao reg – modulates binding of RGS4 to human Galphao; P09471; Multiplexed bead flow cytometry; actives lie on both sides; binding response (% of control), % at 10 µM; 0.33% of 220,000 active; AID 1415; in the data active = binding response below about 49% or above about 150%; inactive = in between;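 note: fluorescent Galphao activated with aluminum fluoride binding bead-coupled RGS4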
# RGS7-Gao – human RGS7-Galphao interaction regulation; P09471; binding response (% of control), % at 10 µM; Multiplexed bead flow cytometry, RGS7-Galphao binding; actives lie on both sides; 0.35% of 220,000 active; in the data active = binding response below about 49% or above about 150%; inconclusive = no clear call, values can overlap the other calls; inactive = in between;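 note: fluorescent Galphao held in activated GDP-AlF4 state binding bead-coupled RGS7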
# GSH bead fluor – GSH bead compound fluorescence profile. AID 1776. 0.25% of 190,000 active. GSH beads flow cytometry, compound fluorescence 488/530 nm; hits give high values. fluorescence (KMESF) at 10 µM; in the data active = fluorescence above about 89;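 note: glutathione beads carrying GST-tagged Bcl family fusion proteins plus one bare bead set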
# A number is an active result; – = inactive; ? = inconclusive; · = no result given.
SMILES,RGS8-Gao,Avidin fluor,RGS16-Gao,RGS4-Gao reg,RGS7-Gao,GSH bead fluor
O=C(Cn1[nH]c(=O)c2ccccc2c1=O)Nc1ccc2c(c1)CCC2,–,–,–,–,–,270
O=C(Cn1cnc2ccccc21)OCC(=O)N1CCc2ccccc2C1,–,52,–,–,–,–
COc1cc(C(=S)N2CCN(c3ccccc3Cl)CC2)cc(O)c1O,–,–,–,–,?,–
O=C1CC(N2CCc3ccccc32)C(=O)N1c1ccc(F)cc1 (centres undefined),–,–,–,–,–,–
CCOc1ccc(C(CCc2ccccc2)NC(=O)c2ccccc2OC)cc1OCC (centres undefined),–,51,–,–,–,–
CCOCC(=O)Nc1cccc(C(=O)OCC)c1,–,–,–,–,–,–
CCN(CC)C(=O)CCCC(=O)N(CC)CC,–,–,–,–,–,–
Cn1nnnc1SCC1=C(C(=O)O)N2C(=O)[C@@H](NC(=O)[C@H](O)c3ccccc3)[C@H]2SC1,·,·,·,·,·,–
Cc1onc(-c2ccccc2Cl)c1C(=O)Nc1ccc(Cl)cn1,–,–,–,–,?,·
O=C(CN1CCOCC1)n1c2ccccc2c2ccccc21,–,–,–,–,–,256
CS(=O)(=O)N(Cc1ccccc1)c1ccc(C(=O)NCCSCc2ccco2)cc1,–,–,–,–,–,88
CC(C)(C)C(=O)Nc1nc2ccc(S(C)(=O)=O)cc2s1,–,–,–,–,–,–
COCCNC(=O)C1c2ccccc2C(=O)N(CCOC)C1c1ccc(F)cc1 (centres undefined),–,48,–,–,–,–
O=C(CSc1n[nH]c(-c2ccccc2O)n1)N1CCOCC1,–,–,–,–,–,–
O=S(=O)(N/N=C\c1cccnc1)c1ccccc1,–,–,–,–,–,352
CCSc1nnc(NC(=O)c2ccc(C)o2)s1,–,48,–,–,–,–
CCc1cc2c(N3CCCCC3)ncnc2s1,–,–,–,–,–,247
Cc1cc(C)nc(Nc2ncc(O)n2-c2ccc(C)c(C)c2)n1,–,56,–,–,–,–
Cc1ccc(C(C(=O)NC2CCCCC2)N(CC2CCCO2)C(=O)CNC(=O)c2ccco2)cc1 (centres undefined),–,–,–,–,–,–
COCCN1C(=O)c2ccccc2C(C(=O)NCc2ccco2)C1c1c[nH]c2ccccc12 (centres undefined),–,47,–,–,–,–
CS(=O)(=O)c1ccc2nc(NC(=O)c3cccs3)sc2c1,–,56,–,–,–,–
COc1cccc(CN2CCN(Cc3ccc(OC)c(OC)c3)CC2CCO)c1 (centres undefined),–,–,–,–,–,–
COC(=O)CSc1nnc(-c2ccco2)n1Cc1ccco1,–,72,–,–,–,–
CC1(C)Cc2c(sc(NC(=O)/C=C/C(=O)O)c2C#N)CO1,–,–,–,–,?,·
CCOc1ccc(S(=O)(=O)Nc2ccc(C(=O)N/N=C(\C)c3ccc(-n4ccnc4)cc3)cc2)cc1,–,50,–,–,–,–
SMILES,RGS8-Gao,Avidin fluor,RGS16-Gao,RGS4-Gao reg,RGS7-Gao,GSH bead fluor
Cc1nc(C)c(C(=O)O)s1,–,–,–,–,?,·
Cc1ccc(C(=O)O)cc1NC(=O)c1cccs1,–,–,–,–,–,95
N#C/C(=C\c1ccco1)C(=O)Nn1cnnc1,–,–,–,–,–,–
CN1CCN(C(=O)/C(=C/c2cccs2)NC(=O)c2ccco2)CC1,–,–,–,–,–,–
Cc1oc(C)c2c(=O)ccc3c(c12)OC(N)=C(C#N)C3c1ccccc1 (centres undefined),–,–,–,–,–,585
Cc1ccc2c(c1)CCCN2C(=O)c1ccncc1,–,131,–,–,–,–
O=C1c2ccccc2C(=O)N1CCc1nc2ccccc2c(=O)n1CCCn1ccnc1,–,–,–,–,–,272
COC(=O)c1cccc(NC(=O)c2nn(C)c(=O)c3ccccc23)c1,–,–,–,–,–,185
CCN(Cc1ccccc1)C(c1ccncc1)c1nnnn1C(C)(C)C (centres undefined),–,49,–,–,–,–
Cc1cc(C(F)F)nn1CC(=O)NC1C(=O)N2C(C(=O)O)=C(CSc3nnnn3C)CSC12 (centres undefined),–,58,–,–,–,–
CC1(c2ccccc2)NC(=O)N(CCOc2ccccc2)C1=O (centres undefined),–,–,–,–,–,263
COc1ccc([N+](=O)[O-])cc1N(CC(=O)N1CCCCC1)S(C)(=O)=O,–,–,–,–,–,–
Cc1cc2ncn(C(=O)N3CCCCCC3)c2cc1C,–,–,–,–,–,97
c1ccc2[nH]c(CSc3ncnc4c3oc3ccccc34)nc2c1,–,–,–,–,–,–
COc1ccccc1NC(=O)CN1CCN(CC(=O)Nc2ccc(Cl)c(C(F)(F)F)c2)CC1,–,–,–,–,–,–
CC1=C(C(=O)OCC2CCCO2)C(c2ccsc2)C2=C(CC(C)(C)CC2=O)N1 (centres undefined),–,–,–,–,–,–
O=C1CN(C(=O)c2ccccn2)c2ccccc2N1,–,–,–,–,–,229
CC(=O)/C(=N/Nc1ccccc1Cl)Sc1nnc(C(O)c2ccccc2)n1-c1ccccc1 (centres undefined),–,–,–,–,–,–
CCOc1ccc(C2=Nn3c(nnc3-c3ccccc3OC)SC2)cc1,–,–,–,–,–,–
CCOC(=O)c1cc(CC)sc1NC(=O)COC(=O)c1cc[n+]([O-])cc1,–,–,–,–,?,–
NS(=O)(=O)c1ccc(O)c(N2C(=O)c3cccc4c(C(=O)c5ccccc5)ccc(c34)C2=O)c1,–,–,–,–,–,–
Cc1cc(N)ccc1-n1c(C)ccc1C,–,–,–,–,–,–
CCOc1ccccc1N1CC(C(=O)Nc2cccc(S(=O)(=O)N3CCCCC3)c2)CC1=O (centres undefined),–,54,–,–,?,–
O=C(NC1CCCc2ccccc21)c1cccnc1 (centres undefined),–,–,–,–,–,256
CCCn1nc2cc(C(=O)NCCc3ccc(C)cc3)ccc2c1OCC,–,63,–,–,–,–
SMILES,RGS8-Gao,Avidin fluor,RGS16-Gao,RGS4-Gao reg,RGS7-Gao,GSH bead fluor
CC1=CCC(C(=O)O)C(C(=O)Nc2nc3ccc(S(C)(=O)=O)cc3s2)C1 (centres undefined),–,–,–,–,–,92
CCN(CC)c1ccc(NC(=O)c2ccc(=O)[nH]c2)cc1S(=O)(=O)Nc1ccccc1OC,–,–,–,–,–,–
Cc1noc(C(F)(F)F)c1C(=O)NNC(=O)c1ccccc1,–,–,–,–,?,·
O=C(CCCc1nc(-c2ccccc2)no1)N1CCOCC1,–,–,–,–,–,248
CCOc1ccc(CNC2CCCc3ccccc32)cc1 (centres undefined),–,–,–,–,?,–
COc1ccc(/C=N/n2c(N)c(S(=O)(=O)c3cccs3)c3nc4ccccc4nc32)cc1OC,–,47,–,–,–,–

# Screening data (PubChem)
